# Screening data as filed in PubChem.
# Only some compounds are listed: those with a hit (about 2.3% of all), similar ones and a draw of the others.
# A549 tox: A549 cytotoxicity, counter-screen for Nrf2 inhibitors. AID 504648. Potency, µM (doses to about 46 µM), for inactives: top-dose activity change, negative = cytotoxicity, usual class: inhibitors. A549 ARE-Fluc cells, CellTiter-Fluor viability, 18-24 h. 390,000 tested, 0.16% active; note: potency is the fitted concentration of half-maximal effect; % is set by controls: 0 for no effect and ±100 for the full control effect
#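 Cytotoxicity counterscreen: CellTiter-Fluor fluorescence was measured in A549 ARE_Fluc cells after 18-24 h of compound exposure in a concentration series. The subsequent BugLite luminescent read reports ARE-luciferase activity.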
# mIDH1 inhibitor: blocks human mutant IDH1 R132H enzyme | O75874 | IDH1-R132H enzyme, NADPH consumption, diaphorase/resazurin fluorescence | Potency, µM (highest dose often 76.6 µM), for inactives: at the top dose activity change, negative = inhibition, usual class: inhibitors | 390,000 tested, 0.093% active | AID 602179; note: potency is the fitted concentration of half-maximal effect; % is set by controls: 0 for no effect and ±100 for the full control effect; nearly all actives have a fitted effect of over 65% in size
# Target sequence (O75874 whole entry R132H, stated change not applied): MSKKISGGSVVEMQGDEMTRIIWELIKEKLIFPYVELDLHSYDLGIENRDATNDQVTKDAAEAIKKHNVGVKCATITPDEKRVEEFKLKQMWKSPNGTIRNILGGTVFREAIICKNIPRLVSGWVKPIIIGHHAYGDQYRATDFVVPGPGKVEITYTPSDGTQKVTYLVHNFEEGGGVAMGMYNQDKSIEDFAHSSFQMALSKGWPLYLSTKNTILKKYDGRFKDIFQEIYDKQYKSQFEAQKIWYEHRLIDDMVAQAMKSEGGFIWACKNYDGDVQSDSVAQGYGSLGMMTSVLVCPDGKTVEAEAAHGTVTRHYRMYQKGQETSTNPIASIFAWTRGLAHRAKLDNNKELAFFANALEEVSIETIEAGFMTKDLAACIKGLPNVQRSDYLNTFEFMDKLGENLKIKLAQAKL
#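 IDH1-R132H (0.5 ug/mL dispensed) in pH 7.5 Tris buffer was preincubated 30 min with compound, then given a substrate mix of 0.016 mM NADPH and 2 mM alpha-KG for 80 min at room temperature; remaining NADPH was read by diaphorase/resazurin fluorescence.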
# Giardia killer: Giardia lamblia killing. Giardia lamblia trophozoite viability. activity change, % at 7.66 µM, hits read low. 340,000 tested, 0.15% active. AID 540267; in the data active = activity change below about -80%; inconclusive = between about -30% and that limit;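 note: parasites exposed to compound for two days anaerobically before the ATP read; % is set by controls: 0 for no effect and ±100 for the full control effect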
#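 Luminescent ATP signal served as the viability read-out, measured 15-30 min after adding ATP detection reagent to trophozoites that had been incubated with compounds for 48 hrs at 37 deg C anaerobically at 100 cells/well.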
# Nrf2 ARE act: activators of Nrf2 (ARE) signaling; Potency, µM (series often up to 46.1 µM), without a hit: at the highest dose activation, usual class: activators; 410,000 tested, 0.31% active; AREc32 ARE-luciferase reporter (MCF7-derived line), luminescence, 24 h; AID 624171; note: potency is the fitted concentration of half-maximal effect; % of control where 0% means no effect; nearly all actives have a fitted effect of over 65% in size
#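 Luciferase luminescence (Steady-Glo, 30 min at room temperature) served as the read-out of ARE activation in AREc32 cells treated with compounds for 24 hr at 37 deg C.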
# Apoferritin bind: candidate novel general anesthetic via apoferritin binding. apoferritin/1-aminoanthracene competitive binding, fluorescence. Potency, µM (titrated, usually from 77.5 µM), without a hit: top-dose activity change, negative = displacement, most hits filed as inhibitors. 350,000 tested, 0.074% active. AID 485281; note: potency is the fitted concentration of half-maximal effect; % is set by controls: 0 for no effect and ±100 for the full control effect; nearly all actives have a fitted effect of over 20% in size
# Target sequence (P02791 2-175 limits assumed): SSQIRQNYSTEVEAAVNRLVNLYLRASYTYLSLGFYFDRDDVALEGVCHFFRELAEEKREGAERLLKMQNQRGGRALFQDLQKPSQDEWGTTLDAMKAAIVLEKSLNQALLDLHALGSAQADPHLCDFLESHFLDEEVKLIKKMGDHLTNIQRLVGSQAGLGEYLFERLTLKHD
#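 Horse-spleen apoferritin (10 uM) in 50% saturated 1-aminoanthracene in PBS was incubated 10 min at room temperature with compound. Fluorescence (ex 380, em 535 nm) was normalized to free and bound 1-AMA, with concentration-response fitted by a four-parameter Hill equation.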
# Nrf2 inh: inhibitors of Nrf2 signaling; A549 ARE-Fluc reporter, luciferase luminescence, 18-24 h; Potency, µM (series often up to 46 µM), for the others: at the top dose activity change, negative = inhibition, usual class: inhibitors; 360,000 tested, 2.1% active; note: potency is the fitted concentration of half-maximal effect; % is set by controls: 0 for no effect and ±100 for the full control effect; nearly all actives have a fitted effect of over 60% in size
#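 Concentration-response testing used A549 ARE_Fluc cells at 5000 cells/well. Following an 18-24 h compound incubation, viability was read by fluorescence (Ex 405/Em 525) and luciferase output by luminescence.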
# * hit, by the source's call; ? = inconclusive; . = no result given. Unless noted, calls come from the whole dose curve; as a rule, active = well fitted curve in the direction sought with a large enough effect; inconclusive = small, poorly fitted or top-dose-only effect, or another doubt; inactive = no such curve, though single readings can be large; an effect the other way counts as inactive or inconclusive.
SMILES,A549 tox,mIDH1 inhibitor,Giardia killer,Nrf2 ARE act,Apoferritin bind,Nrf2 inh
COc1ccc(-n2nc([N+](=O)[O-])c(=NCc3cccnc3)n2O)cc1,-20%,9%,-97*,6%,-16%,23%
COc1ccccc1C(=O)Nc1nc(-c2ccc3c(c2)OCCO3)cs1,-4%,5%,0,5%,3%,23µM*
Cn1c(=O)c2c(-c3ccccc3)n3c(c2n(C)c1=O)C(c1ccccc1[N+](=O)[O-])Nc1ccccc1-3 (stereo unspecified),14%,-14%,.,4%,-3%,1%
COc1ccc(S(=O)(=O)N(CC(=O)NCCSc2ccc(C)cc2)c2ccc(C)cc2)cc1,0%,13%,.,-1%,252%,-18%
C/C(=N\Nc1ccc2nncn2n1)c1ccc(Cl)s1,0%,16%,-25,7.9µM*,-7%,-5%
CCN(CC)S(=O)(=O)c1cccc(NC(=O)C(=O)c2c(-c3ccccc3)cc3ccccn23)c1,1%,-1%,-26,3%,?,?
C=CCc1c(C)c(C#N)c2nc3ccccc3n2c1N1CCCCC1,1%,-2%,8,0%,-5%,?
O=C(NC1CCN(Cc2ccccc2)CC1)c1cccc(S(=O)(=O)Nc2ccc(F)cc2)c1,?,-17%,28,0%,.,16µM*
O=C(Nc1sc2c(c1C(=O)O)CCCC2)c1ccc(Cl)cc1,?,38%,-2,0%,-12%,6.5µM*
COc1ccc(C2/C=C\CN(C(=O)Nc3ccccc3)CC(=O)N2Cc2ccc(F)cc2)cc1 (stereo unspecified),-1%,-4%,-19,0%,?,-9%
CCC(C)C(=O)OC1CCC=C2C=CC(C)C(CCC3CC(O)CC(=O)O3)[C@@H]21 (stereo partly specified),.,.,.,.,-8%,.
Cc1cc(C)cc(NC(=S)NCc2cccs2)c1,?,5%,-12,3%,-11%,23µM*
O=C(CSc1nnc(-c2cccnc2)o1)Oc1ccccc1,-1%,14%,9,0%,-9%,-26%
CCOc1ccc(-n2c(N)c(C(=O)NCc3ccco3)c3nc4ccccc4nc32)cc1,6%,1%,0,11µM*,52%,21%
CC(C)Cn1c(N)c(C(=O)COC(=O)c2ccccc2C(=O)c2ccccc2)c(=O)n(C)c1=O,-28%,0%,0,0%,.,13µM*
O=C(Nc1ccc(S(=O)(=O)N2CCCCC2)cc1)C1CC(=O)N(c2ccc(Cl)cc2)C1 (stereo unspecified),?,-4%,16,1%,-10%,23µM*
COc1cc(C(=O)Nc2scc(-c3ccc(Br)cc3)c2C(=O)O)cc(OC)c1OC,-16%,21%,-4,-1%,1%,16µM*
Cc1ccc(-c2nnc(Nc3ccc(O)cc3)c3ccccc23)cc1S(=O)(=O)N1CCN(C)CC1,-12%,3%,.,13%,-14%,-30%
CC1(C)CC(=O)c2sc(NC(=O)c3cccs3)nc2C1,-19%,0%,-96*,0%,1%,15µM*
CCCCCCCOC(=O)C1=C(C)Nc2ncnn2C1c1cccs1 (stereo unspecified),-5%,-3%,-8,-1%,-10%,26µM*
COc1cc2c(cc1OC)C(c1ccc(-c3ccccc3Cl)o1)=NCC2,1%,5%,5,-1%,-10%,.
Clc1ccc(-c2nnc(Sc3nc4ccccc4o3)c3ccccc23)cc1,-26%,2%,-6,?,-9%,18µM*
Cc1c(C(=O)NCCSCc2ccccc2Cl)cccc1[N+](=O)[O-],2%,3%,5,-1%,-4%,?
COc1cccc(Nc2ncccc2C(=O)Nc2ccccc2)c1,?,-1%,-1,2%,?,21µM*
Cc1nn(C)cc1C(C)NC(=O)c1cc(COc2cccc3cnccc23)on1 (stereo unspecified),-8%,0%,3,-1%,-18%,10µM*
SMILES,A549 tox,mIDH1 inhibitor,Giardia killer,Nrf2 ARE act,Apoferritin bind,Nrf2 inh
Cn1nnnc1Sc1ncnc2scc(-c3ccc(C#N)cc3)c12,?,.,-16,-2%,.,16µM*
CCN(CC)c1nc2cc(OC)ccc2cc1C#N,21%,7%,-18,0%,-1%,0%
O=C(Nc1ccccc1O)c1ccc(C(=O)c2ccccc2)o1,0%,8%,13,13µM*,-6%,16%
O=C(CSc1nccc(-c2cccs2)n1)Nc1ccc(F)c(Cl)c1,-1%,-2%,-9,7.9µM*,-8%,?
CCC(=O)NC(c1ccc([N+](=O)[O-])cc1)c1c(O)ccc2ccccc12 (stereo unspecified),?,0%,-2,0%,0%,16µM*
CN(C)c1ccc(C(=O)Nc2sc(Nc3ccccc3)nc2C(N)=O)cc1,?,14%,.,15%,230%,.
O=C(C1COc2cc(S(=O)(=O)Nc3ccc(Cl)cc3)ccc2O1)N1CCCC1 (stereo unspecified),-5%,-12%,.,0%,5%,26µM*
O=C1CCCN1c1ccc(S(=O)(=O)NCCc2ccc(Cl)cc2)cc1,9%,0%,-8,2%,-23%,-17%
CC(C)C[C@H](NC(=O)[C@H](CCCCN)NC(=O)[C@H](CCC(N)=O)NC(=O)[C@H](Cc1cnc[nH]1)NC(=O)[C@H](Cc1cnc[nH]1)NC(=O)[C@@H](N)C(C)C)C(=O)N[C@H](C(=O)N[C@@H](Cc1ccccc1)C(=O)N[C@@H](Cc1ccccc1)C(=O)N[C@@H](C)C(=O)N[C@@H](CCC(=O)O)C(=O)N[C@@H](CC(=O)O)C(=O)N[C@H](C(=O)NCC(=O)N[C@@H](CO)C(=O)N[C@@H](CC(N)=O)C(=O)N[C@@H](CCCCN)C(=O)O)C(C)C)C(C)C,.,.,.,.,-2%,.
C[C@@H](C(=O)NCc1nc2ccccc2[nH]1)[C@@H]1C[C@@]1(C)[C@@H](NC(=O)OCc1ccccc1)c1ccccc1,.,.,.,.,-21%,.
O=C(CSc1nc(-c2ccc(F)cc2)cc(C(F)(F)F)n1)NCCc1ccccc1,-6%,7%,.,-1%,-21%,?
O=C(CCN1CCC(c2ccccc2)C1)c1ccc2c(c1)OCCO2 (stereo unspecified),-2%,-7%,3,8.9µM*,-7%,-19%
COc1ccc(Nc2ccc(S(=O)(=O)N3CCCCC3)cc2[N+](=O)[O-])cc1,?,1%,-9,-1%,-3%,7.3µM*
O=C(CN1CCN(Cc2ccccc2Cl)CC1)N/N=C/C=C/c1ccco1,-1%,8%,-3,?,-4%,-13%
Cc1cccc(N2C(=O)C(CC(=O)Nc3ccc(F)cc3)N(C3CCCC3)C2=O)c1 (stereo unspecified),-17%,4%,.,0%,-21%,9%
O=C(CN1CCN(Cc2ccccc2)CC1)N/N=C\C=C/c1ccco1,-5%,6%,3,6.3µM*,4%,?
Cc1ccc(NC(=O)[C@@H](c2ccccc2)N2Cc3ccccc3C2=O)cc1,-16%,-1%,.,0%,-9%,-16%
